Molecules are shown by their SMILES. Activity calls are given as the source filed them. The call rests on the fitted dose curve; in most records, active means well fitted curve in the direction sought with a large enough effect; inconclusive means small, poorly fitted or top-dose-only effect, or effect the other way, or another doubt; inactive means no such curve, though single readings can be large or run the other way.

This assay can be described thus: qHTS for inhibitors of adenylyl cyclases using a fission yeast platform: a pilot screen against the NCATS LOPAC library (AID 1347410). To be noted: S. pombe CHP2027, fbp1-GFP fluorescence, 18 h, yeast expressing mammalian AC9 and human GNAS; series mostly up to 57.5 µM. An excerpt: PI: Charles S. Hoffman Ph.D
Boston College, 140 Commonwealth Ave., Chestnut Hill, MA
Assay Development and Screening Technology Laboratory (ADST)
National Center for Advancing Translational Sciences (NCATS), Rockville, MD
National Institute of Health (NIH), Bethesda, Maryland
The fission yeast Schizosaccharomyces pombe uses a cAMP signaling pathway to link glucose-sensing to Protein Kinase A activity in order to regulate cell growth, sexual development, gluconeogenesis, and exit from stationary phase. Here, we describe the successful functional expression of all ten mammalian adenylyl cyclase (AC) genes, along with the human GNAS G-alpha gene in this organism. By measuring expression of a PKA-repressed fbp1-GFP reporter together with direct measurements of intracellular cAMP levels, one can detect both basal AC activity from all ten AC genes as well as GNAS-stimulated activity from eight of the nine transmembrane ACs (tmACs; AC2-AC9).
Further confirmation and validation of active compounds lead to the identification of diphenyleneiodonium chloride (DPI) as an inhibitor of basal AC activity. This fluorescence based fbp1-GFP-GNAS screening technology could facilitate the development of therapeutic compounds that target GNAS or the ACs, an area in which there is significant unmet need.
The gain-of-signal output is not substantially affected by cytotoxic compounds within the library.
Getz RA, et al., A fission yeast platform for heterologous expression of mammalian adenylyl cyclases and high throughput screening, Cellular Signaling, 2019, 60: 114-121. doi.org/10.1016/j.cellsig.2019.04.010.
PROTOCOL TABLE (as described by Inglese J, Shamu CE and Guy RK. 2007)
SEQUENCE No. (e.g., 1, 2, 3, etc.); […] (e.g., Cells, Incubation, Reagent, etc.); VALUE; DESCRIPTION.
1; Dispense growth medium; 2 uL; black, clear bottom, low base, 1536-well Aurora assay plate.
2; Compounds and control; 23 nL; Kalypsis pin tool (Wako USA) equipped with a 1536-well pin head to transfer to the assay plates.
3; Dispense yeast cells; 2 uL; CHP2027 cells.
4; Incubation; 18 hours (dark at 30C); Non-humidified microbial incubator.
5; Detector; 425V; Fluorescence; laser scanning cytometry.
NOTES (numbers refer to Sequence numbers above)
1. S. pombe growth medium EMM containing histidine, lysine, and uracil was initially dispensed into the assay plate to avoid yeast contamination using a Multidrop Combi dispenser (Thermo Fisher Scientific).
2. 10 mM stock solution of DPI (Sigma-Aldrich D2926) dissolved in DMSO was used as a 16-point dose response positive control, while 1.11 mM DPI stock solution was used as a single point max response positive control. Solvent DMSO was used as the negative control. Control DPI was transferred as a single-dose (column 3; rows 1-32; 1.11 mM stock), and multi-dose (column 4; rows 1-32; 10mM stock; 1:1.5 dilution; 16pnt titration) positive controls. Vehicle control DMSO was pinned into column 1-2, rows 1-32. Lopac compounds were pinned into columns 5-48 resulting to a final concentration range 57 µM to 78.4 nMControl DPI stock (10 mM) was prepared by dissolving 10 mg in 3.18 mL DMSO; while 1.11 mM DPI stock was prepared by mixing 100 uL of 10 mM DPI with 800 uL DMSO. To create the control plates, we initially start with a 384-well compound working plate. With a repeater pipette, (a.) 16 uL/well of 1.11 mM DPI was added to column 3; (b.) 16 uL/well of DMSO was added into rows 2-16 of column 4; (c.) 50 uL/well of DPI added to rows 1 and 2 of column 4; (d.) 32 uL serial dilution (two-thirds-fold) from rows 2 to 16 of column 4 with manual pipette. From the 384-well compound working plate, 7 uL of respective control compound was transferred to respective columns of the 1536-well compound plate using a multichannel pipette.
3. S. pombe CHP2027 (AC9-GNAS-PDE4D2) expressing fbp1-GFP cells were grown at 30C in EMM medium containing histidine, lysine, and uracil. […]
`CC(C)(C(=O)O)c1ccc(C(O)CCCN2CCC(C(O)(c3ccccc3)c3ccccc3)CC2)cc1` (stereo not given): the compound was classed as inactive. The value for `NC(=O)c1ncn([C@@H]2O[C@H](CO)[C@@H](O)[C@H]2O)n1` was “inactive”. The value for `Nc1cc(=O)[nH]c(N)n1` was “inactive”; that for `CCN(CC)CCNC(=O)c1c(C)[nH]c(/C=C2\C(=O)Nc3ccc(F)cc32)c1C` was “inactive”. In the case of `CN(C)CCC=C1c2ccccc2CCc2ccccc21`, the compound was classed as inactive. For `OCCN1CCN(CCCN2c3ccccc3Sc3ccc(Cl)cc32)CC1`, the result was inactive.

With `CCN(CC)CCNC(=O)c1cc(Cl)c(N)cc1OC`, the outcome was inactive. In the case of `NC(N)=NCCC[C@H](N)C(=O)O`, the result was inactive.

`COc1ccc(Cl)cc1C(=O)NCCc1ccc(S(=O)(=O)NC(=O)NC2CCCCC2)cc1`: the call was inactive.

As to `CC(C)(C)c1onc(OCP(=O)(O)O)c1CC(N)C(=O)O` (stereo not given), the outcome was inactive. The value for `COCCOC(=O)C1=C(C)NC(C)=C(C(=O)OC/C=C/c2ccccc2)C1c1cccc([N+](=O)[O-])c1` (stereo not given) was “inactive”. For the compound `CSc1ccc2c(c1)N(CCC1CCCCN1C)c1ccccc1S2` (stereo not given), the compound was classed as inactive. With `O=C1N=C(O)CN1/N=C/c1ccc(-c2ccc([N+](=O)[O-])cc2)o1` the entry was “inactive”; with `C[C@H]1O[C@@H](n2cc(F)c(=O)[nH]c2=O)[C@H](O)[C@@H]1O`, “inactive”; with `CC(CN(C)C)CN1c2ccccc2CCc2ccccc21` (stereo not given), “inactive”.

With `Nc1ncnc2c1ncn2[C@@H]1O[C@H](CO)[C@@H](O)[C@H]1O`, the result was inactive. In the case of `CNC(=O)Oc1ccc2c(c1)[C@]1(C)CCN(C)[C@@H]1N2C`, the call was inactive.

For the compound `CNCCC(Oc1ccc(C(F)(F)F)cc1)c1ccccc1` (stereo not given), the call was inactive. In the case of `CNCCCC1c2ccccc2C=Cc2ccccc21`, the compound was called inactive. The value for `NC1[C@H]2CN(c3nc4c(cc3F)c(=O)c(C(=O)O)cn4-c3ccc(F)cc3F)C[C@@H]12` (stereo not given in full) was “inactive”; that for `CC(C)(C)[C@]1(O)CCN2C[C@H]3c4ccccc4CCc4cccc(c43)[C@@H]2C1` was “inactive”; that for `C[C@]12C[C@H](O)[C@H]3[C@@H](CCC4=CC(=O)CC[C@@]43C)[C@@H]1CC[C@@H]2C(=O)CO` was “inactive”. Consider `CCN(CC)C(C)CN1c2ccccc2Sc2ccccc21` (stereo not given), for which the compound was called inactive. Consider `CCCCN(CCCC)CC(O)c1cc(Cl)cc2c1-c1ccc(Cl)cc1/C2=C/c1ccc(Cl)cc1` (stereo not given), for which the result was inactive. With `C[C@H](NC(CCc1ccccc1)C(=O)O)C(=O)N1CCC[C@H]1C(=O)O` (stereo not given in full) the entry was “inactive”; with `CC(C)NC[C@H](O)c1ccc(O)c(O)c1`, “inactive”.

`CC1=C(CC(=O)O)c2cc(F)ccc2/C1=C\c1ccc(S(C)(=O)=O)cc1`: the call was inactive. Take `CC(CN1c2ccccc2Sc2ccccc21)N(C)C` (stereo not given): the outcome was inactive. The value for `N=c1c[n+](N2CCOCC2)[n-]o1` was “inactive”.

As to `CC1=C(/C=C/C(C)=C/C=C/C(C)=C/C(=O)O)C(C)(C)CCC1`, the call was inactive. With `CN(C)CCCN1c2ccccc2Sc2ccc(Cl)cc21` the entry was “inactive”; with `O=C1NC(=O)[C@@]2(CCOc3ccc(F)cc32)N1`, “inactive”; with `CC(=O)c1ccc2c(c1)N(CCCN(C)C)c1ccccc1S2`, “inactive”.

In the case of `CC(C)C(=O)c1c(C(C)C)nn2ccccc12`, the call was inactive. Take `C[C@](N)(Cc1ccc(O)cc1)C(=O)O`: the outcome was inactive. The value for `C[C@]12CC[C@@H]3c4ccc(O)cc4CC[C@H]3[C@@H]1CCC2=O` was “inactive”; that for `CCN(CC)CCCC(C)Nc1c2ccc(Cl)cc2nc2ccc(OC)cc12` (stereo not given) was “inactive”; that for `COC(=O)C1=C(C)NC(C)=C(C(=O)OC)C1c1ccccc1[N+](=O)[O-]` was “inactive”.

Turning to `CN1CCC[C@@H]1Cc1c[nH]c2ccc(CCS(=O)(=O)c3ccccc3)cc12`, the compound was classed as inactive. The value for `CCCn1cnc2c1c(=O)n(CCCCC(C)=O)c(=O)n2C` was “inactive”.
